Test in all cases: DAPPL (digital affinity profiling via proximity ligation, sequencing); 10 mM Tris-HCl pH 7.5, 50 mM NaCl, 1 mM DTT, 4% glycerol, room temperature, 30 min; GST-TFs on glutathione beads, 16-mer random dsDNA library, 0.1% formaldehyde crosslink after washing; high values mean tight binding
In one test the target is T1, FEV (Homo sapiens, UniProt Q99581 1-238).
T1 sequence: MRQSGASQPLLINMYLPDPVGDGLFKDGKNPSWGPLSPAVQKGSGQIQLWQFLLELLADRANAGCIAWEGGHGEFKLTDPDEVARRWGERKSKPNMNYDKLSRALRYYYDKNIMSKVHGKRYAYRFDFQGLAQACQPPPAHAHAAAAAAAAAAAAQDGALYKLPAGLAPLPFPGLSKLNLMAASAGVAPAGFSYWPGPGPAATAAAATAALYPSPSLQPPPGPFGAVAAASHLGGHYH
The settings on record: protein: recombinant; tags: N-terminal GST; dsDNA, one strand shown. A digest of the protocol:
(§1)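 Yeast served to express human transcription factors as GST fusions, which were then captured on glutathione beads and labelled with DNA barcodes. Pooled with a tag-only sample, they were incubated with 200 nmole of a 16-mer random double-stranded DNA library for 30 min at room temperature in Tris/NaCl/DTT/glycerol buffer, washed, crosslinked with 0.1% formaldehyde, ligated by proximity, amplified by PCR and sequenced. Dividing each hexamer's read frequency for a factor by its frequency for the tag-only sample gives the binding signal.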

A further test deals with ETV5 (Homo sapiens, UniProt P41161 1-510). As to conditions: protein: recombinant; tags: N-terminal GST; dsDNA, one strand shown. A digest of the protocol:
as §1

A further test addresses HSF1 (Homo sapiens, UniProt Q00613 1-529). The settings on record: protein: recombinant; tags: N-terminal GST; chain copies: 3; dsDNA, one strand shown. A digest of the protocol: as §1
For the next test, the target named is T2, SPIC (Homo sapiens, UniProt Q8N5J4 1-248).
T2 sequence: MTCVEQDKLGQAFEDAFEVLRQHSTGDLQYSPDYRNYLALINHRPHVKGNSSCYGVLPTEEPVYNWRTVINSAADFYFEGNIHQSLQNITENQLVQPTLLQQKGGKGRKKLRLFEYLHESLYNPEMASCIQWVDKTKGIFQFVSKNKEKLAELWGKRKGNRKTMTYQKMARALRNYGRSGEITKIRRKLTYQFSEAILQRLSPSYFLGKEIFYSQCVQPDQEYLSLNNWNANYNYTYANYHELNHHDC
The settings on record: protein: recombinant; tags: N-terminal GST; dsDNA, one strand shown. Summed up:
as §1

The next test concerns the target ELF4 (Homo sapiens, UniProt Q99607 1-663). The settings on record: protein: recombinant; tags: N-terminal GST; dsDNA, one strand shown. Summed up: as §1
Another test deals with T3, ELK4 (Homo sapiens, UniProt P28324-2 1-405).
T3 sequence: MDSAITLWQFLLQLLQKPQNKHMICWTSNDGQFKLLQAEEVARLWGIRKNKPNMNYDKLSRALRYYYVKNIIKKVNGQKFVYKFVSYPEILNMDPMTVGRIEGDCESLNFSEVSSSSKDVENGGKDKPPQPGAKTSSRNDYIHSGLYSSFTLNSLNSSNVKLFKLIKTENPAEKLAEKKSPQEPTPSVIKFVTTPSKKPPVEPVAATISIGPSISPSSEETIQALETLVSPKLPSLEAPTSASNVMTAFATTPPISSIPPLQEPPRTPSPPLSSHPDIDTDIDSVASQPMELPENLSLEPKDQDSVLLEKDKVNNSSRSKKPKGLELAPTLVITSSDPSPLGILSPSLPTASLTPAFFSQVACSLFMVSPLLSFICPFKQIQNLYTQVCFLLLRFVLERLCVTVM
The settings on record: protein: recombinant; tags: N-terminal GST; dsDNA, one strand shown. Summed up: as §1

For another test, the target named is T4, ETV2 (Homo sapiens, UniProt O00321 1-342).
T4 sequence: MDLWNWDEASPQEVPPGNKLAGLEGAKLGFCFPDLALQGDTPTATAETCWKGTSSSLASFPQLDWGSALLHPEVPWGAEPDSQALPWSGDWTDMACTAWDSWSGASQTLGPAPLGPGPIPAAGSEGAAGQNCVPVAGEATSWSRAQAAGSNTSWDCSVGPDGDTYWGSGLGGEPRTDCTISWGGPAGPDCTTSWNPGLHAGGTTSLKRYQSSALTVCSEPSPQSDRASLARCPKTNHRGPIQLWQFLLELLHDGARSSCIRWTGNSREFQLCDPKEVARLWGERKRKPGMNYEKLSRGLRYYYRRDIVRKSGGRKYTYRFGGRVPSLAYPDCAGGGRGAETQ
As to conditions: protein: recombinant; tags: N-terminal GST; dsDNA, one strand shown. A digest of the protocol:
as §1

Another test deals with T5, ELF3 (Homo sapiens, UniProt P78545 1-371).
T5 sequence: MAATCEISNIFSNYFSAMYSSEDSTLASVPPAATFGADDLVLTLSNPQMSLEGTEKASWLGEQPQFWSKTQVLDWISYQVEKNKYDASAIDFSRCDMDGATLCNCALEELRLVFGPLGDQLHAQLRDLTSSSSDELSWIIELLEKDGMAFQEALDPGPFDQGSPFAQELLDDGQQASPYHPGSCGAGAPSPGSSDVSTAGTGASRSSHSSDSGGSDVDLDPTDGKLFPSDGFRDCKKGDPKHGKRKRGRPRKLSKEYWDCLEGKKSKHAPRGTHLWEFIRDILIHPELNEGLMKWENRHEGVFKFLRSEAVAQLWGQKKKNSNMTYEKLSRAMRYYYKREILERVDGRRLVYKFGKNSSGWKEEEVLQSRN
The settings on record: protein: recombinant; tags: N-terminal GST; dsDNA, one strand shown. Summed up:
as §1

Another test has as its target CRX (Homo sapiens, UniProt O43186 1-299). As to conditions: protein: recombinant; tags: N-terminal GST; dsDNA, one strand shown. A digest of the protocol:
as §1

The target of the next test is ETV1 (Homo sapiens, UniProt P50549 1-477). As to conditions: protein: recombinant; tags: N-terminal GST; dsDNA, one strand shown. A digest of the protocol:
as §1

Another test deals with T6, ERF (Homo sapiens, UniProt P50548 1-548).
T6 sequence: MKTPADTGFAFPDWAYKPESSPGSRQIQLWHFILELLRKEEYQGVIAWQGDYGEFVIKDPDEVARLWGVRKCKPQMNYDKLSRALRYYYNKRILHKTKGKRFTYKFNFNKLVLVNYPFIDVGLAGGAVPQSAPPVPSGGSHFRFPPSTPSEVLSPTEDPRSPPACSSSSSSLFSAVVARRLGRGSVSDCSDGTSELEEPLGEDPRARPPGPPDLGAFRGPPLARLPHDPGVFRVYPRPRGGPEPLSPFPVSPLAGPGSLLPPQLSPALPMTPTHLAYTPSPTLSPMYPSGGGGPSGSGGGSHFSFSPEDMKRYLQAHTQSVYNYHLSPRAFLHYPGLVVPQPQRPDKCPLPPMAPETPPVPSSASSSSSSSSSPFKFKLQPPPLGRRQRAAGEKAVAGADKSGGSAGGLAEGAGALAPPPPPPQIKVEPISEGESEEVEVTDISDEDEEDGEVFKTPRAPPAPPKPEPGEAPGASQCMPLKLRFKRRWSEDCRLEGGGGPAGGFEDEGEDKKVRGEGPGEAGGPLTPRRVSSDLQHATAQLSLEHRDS
The settings on record: protein: recombinant; tags: N-terminal GST; dsDNA, one strand shown. A digest of the protocol:
as §1

The next test concerns the target T7, ETV3L (Homo sapiens, UniProt Q6ZN32 1-361).
T7 sequence: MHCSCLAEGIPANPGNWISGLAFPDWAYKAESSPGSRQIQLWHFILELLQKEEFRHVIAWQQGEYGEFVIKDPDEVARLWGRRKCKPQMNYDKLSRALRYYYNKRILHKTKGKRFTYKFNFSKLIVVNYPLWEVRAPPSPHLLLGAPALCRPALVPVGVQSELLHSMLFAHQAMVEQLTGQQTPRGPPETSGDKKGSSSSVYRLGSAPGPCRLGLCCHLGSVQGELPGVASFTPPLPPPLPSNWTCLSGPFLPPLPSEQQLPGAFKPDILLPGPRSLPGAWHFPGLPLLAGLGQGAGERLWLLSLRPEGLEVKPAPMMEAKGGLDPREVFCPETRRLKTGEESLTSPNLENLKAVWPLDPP
The settings on record: protein: recombinant; tags: N-terminal GST; dsDNA, one strand shown. Summed up: as §1

A further test has as its target T8, ETS2 (Homo sapiens, UniProt P15036 1-469).
T8 sequence: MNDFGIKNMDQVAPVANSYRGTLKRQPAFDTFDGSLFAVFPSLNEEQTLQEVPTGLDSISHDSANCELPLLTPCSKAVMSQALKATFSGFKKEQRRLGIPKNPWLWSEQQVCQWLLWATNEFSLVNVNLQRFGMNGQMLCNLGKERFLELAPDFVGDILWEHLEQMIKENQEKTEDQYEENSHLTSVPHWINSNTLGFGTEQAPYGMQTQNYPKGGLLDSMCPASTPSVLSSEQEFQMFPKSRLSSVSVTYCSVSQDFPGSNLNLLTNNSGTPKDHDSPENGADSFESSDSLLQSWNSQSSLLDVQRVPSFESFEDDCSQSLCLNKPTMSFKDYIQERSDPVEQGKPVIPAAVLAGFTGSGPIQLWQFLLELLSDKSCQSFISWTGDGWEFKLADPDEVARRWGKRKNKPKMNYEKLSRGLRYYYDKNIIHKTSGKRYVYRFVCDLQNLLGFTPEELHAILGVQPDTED
The settings on record: protein: recombinant; tags: N-terminal GST; dsDNA, one strand shown. A digest of the protocol:
as §1

The target in another test is T9, SPDEF (Homo sapiens, UniProt O95238 1-335).
T9 sequence: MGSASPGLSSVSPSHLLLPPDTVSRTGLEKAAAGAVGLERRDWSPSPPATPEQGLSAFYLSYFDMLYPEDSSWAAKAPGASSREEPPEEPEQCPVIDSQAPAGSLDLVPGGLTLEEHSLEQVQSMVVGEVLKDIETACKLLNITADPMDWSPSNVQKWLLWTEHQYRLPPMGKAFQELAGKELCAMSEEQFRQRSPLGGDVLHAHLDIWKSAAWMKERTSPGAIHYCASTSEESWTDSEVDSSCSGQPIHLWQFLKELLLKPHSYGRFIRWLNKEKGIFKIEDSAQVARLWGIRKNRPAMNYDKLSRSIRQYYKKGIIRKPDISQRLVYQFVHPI
As to conditions: protein: recombinant; tags: N-terminal GST; dsDNA, one strand shown. Summed up:
as §1

A further test deals with T10, ETV7 (Homo sapiens, UniProt Q9Y603 1-341).
T10 sequence: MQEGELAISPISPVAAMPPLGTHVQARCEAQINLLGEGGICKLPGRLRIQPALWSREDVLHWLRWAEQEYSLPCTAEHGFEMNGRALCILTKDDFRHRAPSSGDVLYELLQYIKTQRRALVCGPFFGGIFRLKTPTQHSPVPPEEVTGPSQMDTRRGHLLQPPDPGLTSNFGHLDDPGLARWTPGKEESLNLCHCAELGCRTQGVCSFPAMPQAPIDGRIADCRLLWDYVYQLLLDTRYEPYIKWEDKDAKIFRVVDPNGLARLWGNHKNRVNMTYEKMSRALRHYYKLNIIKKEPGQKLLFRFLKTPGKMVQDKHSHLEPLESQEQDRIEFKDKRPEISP
As to conditions: protein: recombinant; tags: N-terminal GST; dsDNA, one strand shown. A digest of the protocol:
as §1

Another test has as its target T11, ELF5 (Homo sapiens, UniProt Q9UKW6-2 1-255).
T11 sequence: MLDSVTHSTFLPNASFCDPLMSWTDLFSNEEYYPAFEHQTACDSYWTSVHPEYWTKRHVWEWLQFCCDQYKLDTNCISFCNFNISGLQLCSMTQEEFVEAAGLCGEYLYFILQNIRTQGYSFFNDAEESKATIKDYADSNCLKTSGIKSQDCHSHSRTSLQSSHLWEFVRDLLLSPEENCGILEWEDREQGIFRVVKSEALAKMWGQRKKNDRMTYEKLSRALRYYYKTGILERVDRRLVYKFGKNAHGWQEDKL
As to conditions: protein: recombinant; tags: N-terminal GST; dsDNA, one strand shown. A digest of the protocol:
as §1

For the next test, the target named is T12, ETV3 (Homo sapiens, UniProt P41162-2 1-143).
T12 sequence: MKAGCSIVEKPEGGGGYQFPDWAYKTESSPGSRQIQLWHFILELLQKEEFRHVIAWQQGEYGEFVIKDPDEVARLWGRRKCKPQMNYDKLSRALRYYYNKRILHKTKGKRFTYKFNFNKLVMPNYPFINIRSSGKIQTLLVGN
As to conditions: protein: recombinant; tags: N-terminal GST; dsDNA, one strand shown. A digest of the protocol:
as §1

The next test deals with ETV6 (Homo sapiens, UniProt P41212 1-452). As to conditions: protein: recombinant; tags: N-terminal GST; dsDNA, one strand shown. A digest of the protocol:
as §1

This note sets out measurements from article PMC7862700, “An all-to-all approach to the identification of sequence-specific readers for epigenetic DNA modifications on cytosine”.

HSF1, sequence (Q00613 whole entry): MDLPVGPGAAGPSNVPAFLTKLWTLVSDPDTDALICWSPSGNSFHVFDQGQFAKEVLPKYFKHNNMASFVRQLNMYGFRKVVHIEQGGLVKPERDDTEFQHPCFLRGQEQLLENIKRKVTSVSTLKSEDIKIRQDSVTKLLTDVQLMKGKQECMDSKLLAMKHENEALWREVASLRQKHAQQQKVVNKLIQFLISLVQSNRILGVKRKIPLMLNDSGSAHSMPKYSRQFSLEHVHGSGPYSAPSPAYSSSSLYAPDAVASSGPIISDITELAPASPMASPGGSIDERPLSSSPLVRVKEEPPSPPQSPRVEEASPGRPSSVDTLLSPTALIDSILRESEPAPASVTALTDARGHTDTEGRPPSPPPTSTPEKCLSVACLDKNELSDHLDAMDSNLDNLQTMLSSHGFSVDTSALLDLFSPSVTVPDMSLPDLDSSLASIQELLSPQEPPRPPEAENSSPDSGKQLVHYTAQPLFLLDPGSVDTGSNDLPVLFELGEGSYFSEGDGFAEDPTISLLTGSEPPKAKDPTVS
ETV6, sequence (P41212 whole entry): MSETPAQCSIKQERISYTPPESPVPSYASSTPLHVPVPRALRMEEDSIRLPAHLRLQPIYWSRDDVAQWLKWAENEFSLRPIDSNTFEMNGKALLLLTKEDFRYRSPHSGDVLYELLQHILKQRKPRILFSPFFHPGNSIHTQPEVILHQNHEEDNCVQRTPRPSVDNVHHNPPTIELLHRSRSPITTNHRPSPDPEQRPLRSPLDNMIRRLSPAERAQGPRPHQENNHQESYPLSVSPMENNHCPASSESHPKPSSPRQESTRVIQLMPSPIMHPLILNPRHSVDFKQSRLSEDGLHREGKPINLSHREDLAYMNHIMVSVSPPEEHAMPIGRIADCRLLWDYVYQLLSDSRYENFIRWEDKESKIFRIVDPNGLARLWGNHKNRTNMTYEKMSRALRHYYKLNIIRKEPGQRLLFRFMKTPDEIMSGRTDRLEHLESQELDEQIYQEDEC
ETV1, sequence (P50549 whole entry): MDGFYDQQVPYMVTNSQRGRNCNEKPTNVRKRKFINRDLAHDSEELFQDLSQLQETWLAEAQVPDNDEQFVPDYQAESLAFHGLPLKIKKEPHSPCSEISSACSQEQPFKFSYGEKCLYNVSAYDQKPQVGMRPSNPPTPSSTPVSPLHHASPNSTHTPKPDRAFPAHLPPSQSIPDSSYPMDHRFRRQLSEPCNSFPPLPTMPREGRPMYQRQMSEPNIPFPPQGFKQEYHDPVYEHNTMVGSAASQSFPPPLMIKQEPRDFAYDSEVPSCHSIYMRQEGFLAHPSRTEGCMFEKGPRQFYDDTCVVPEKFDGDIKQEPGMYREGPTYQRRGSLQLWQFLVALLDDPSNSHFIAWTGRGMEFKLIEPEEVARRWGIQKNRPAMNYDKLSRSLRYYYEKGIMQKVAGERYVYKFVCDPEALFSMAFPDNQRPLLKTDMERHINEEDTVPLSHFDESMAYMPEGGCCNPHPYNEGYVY
CRX, sequence (O43186 whole entry): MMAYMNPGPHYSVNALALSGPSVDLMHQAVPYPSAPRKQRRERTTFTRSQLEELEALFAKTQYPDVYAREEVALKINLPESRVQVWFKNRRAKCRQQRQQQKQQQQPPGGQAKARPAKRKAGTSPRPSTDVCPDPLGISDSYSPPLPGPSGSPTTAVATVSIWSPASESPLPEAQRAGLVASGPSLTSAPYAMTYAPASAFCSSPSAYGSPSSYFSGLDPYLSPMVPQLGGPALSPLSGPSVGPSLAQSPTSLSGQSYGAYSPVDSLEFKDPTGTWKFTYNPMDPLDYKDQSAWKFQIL
ELF4, sequence (Q99607 whole entry): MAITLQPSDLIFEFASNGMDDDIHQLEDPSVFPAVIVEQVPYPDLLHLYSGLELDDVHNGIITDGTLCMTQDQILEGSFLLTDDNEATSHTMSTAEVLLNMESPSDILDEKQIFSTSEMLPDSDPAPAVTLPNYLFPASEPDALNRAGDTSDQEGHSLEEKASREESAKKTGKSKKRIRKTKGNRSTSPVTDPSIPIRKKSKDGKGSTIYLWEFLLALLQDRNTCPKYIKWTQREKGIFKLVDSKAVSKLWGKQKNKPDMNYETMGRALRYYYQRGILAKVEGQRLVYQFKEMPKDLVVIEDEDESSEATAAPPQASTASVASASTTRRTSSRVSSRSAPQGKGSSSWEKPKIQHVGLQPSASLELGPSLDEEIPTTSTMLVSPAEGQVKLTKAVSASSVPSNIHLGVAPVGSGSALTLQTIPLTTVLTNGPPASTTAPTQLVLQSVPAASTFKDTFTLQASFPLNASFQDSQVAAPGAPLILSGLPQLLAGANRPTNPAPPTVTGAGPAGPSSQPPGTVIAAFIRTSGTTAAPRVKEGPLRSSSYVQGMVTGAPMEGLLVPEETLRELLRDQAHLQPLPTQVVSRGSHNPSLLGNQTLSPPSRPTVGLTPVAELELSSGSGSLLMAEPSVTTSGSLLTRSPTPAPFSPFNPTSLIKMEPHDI
ETV5, sequence (P41161 whole entry): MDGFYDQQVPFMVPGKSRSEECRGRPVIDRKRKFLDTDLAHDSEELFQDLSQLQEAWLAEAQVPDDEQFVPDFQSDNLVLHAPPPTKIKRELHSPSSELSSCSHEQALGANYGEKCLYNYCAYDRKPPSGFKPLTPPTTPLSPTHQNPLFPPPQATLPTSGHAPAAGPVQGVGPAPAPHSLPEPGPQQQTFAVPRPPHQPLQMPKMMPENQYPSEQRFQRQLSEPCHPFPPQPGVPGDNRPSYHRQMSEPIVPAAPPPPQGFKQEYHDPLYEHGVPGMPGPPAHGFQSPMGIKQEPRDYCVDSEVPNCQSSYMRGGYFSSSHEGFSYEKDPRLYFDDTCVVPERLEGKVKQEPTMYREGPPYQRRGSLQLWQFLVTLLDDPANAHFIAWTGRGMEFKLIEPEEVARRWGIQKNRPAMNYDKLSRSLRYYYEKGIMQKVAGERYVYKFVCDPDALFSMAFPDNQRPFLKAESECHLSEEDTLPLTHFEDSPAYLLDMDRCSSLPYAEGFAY

Take GTTAAC: the binding signal with FEV was 1.18 fold enrichment (6-mer frequency, TF over GST control); in the test with ETV5, 1.19 fold enrichment (6-mer frequency, TF over GST control); with HSF1, 1.02 fold enrichment (6-mer frequency, TF over GST control); with SPIC, 1.11 fold enrichment (6-mer frequency, TF over GST control); with ELF4 it was 1.19 fold enrichment (6-mer frequency, TF over GST control); with ELK4, 1.25 fold enrichment (6-mer frequency, TF over GST control). The binding signal with ETV2 is 1.2 fold enrichment (6-mer frequency, TF over GST control); with ELF3 it was 1.21 fold enrichment (6-mer frequency, TF over GST control); with CRX, 1.15 fold enrichment (6-mer frequency, TF over GST control); in the test with ETV1, 1.2 fold enrichment (6-mer frequency, TF over GST control); in the test with ERF, 1.12 fold enrichment (6-mer frequency, TF over GST control); with ETV3L, 1.14 fold enrichment (6-mer frequency, TF over GST control). Moreover, the binding signal with ETS2 was 1.22 fold enrichment (6-mer frequency, TF over GST control); with SPDEF, 1.23 fold enrichment (6-mer frequency, TF over GST control); with ETV7, 1.24 fold enrichment (6-mer frequency, TF over GST control); with ELF5 it was 1.22 fold enrichment (6-mer frequency, TF over GST control); in the test with ETV3 it was 1.27 fold enrichment (6-mer frequency, TF over GST control); with ETV6 it was 1.18 fold enrichment (6-mer frequency, TF over GST control).
